# Screening data deposited in PubChem BioAssay by National Center for Advancing Translational Sciences (NCATS).
# DRD3 agonist = qHTS of D3 Dopamine Receptor Agonist: qHTS; D3R DiscoveRx beta-arrestin cells, luminescence, 90 min; D(3) dopamine receptor (Homo sapiens), P35462; max activation, %; 410,000 compounds, 0.58% hits; in the data active = max activation above about 30%; also: 0% is about no effect
# Target sequence (P35462 whole entry, looked up): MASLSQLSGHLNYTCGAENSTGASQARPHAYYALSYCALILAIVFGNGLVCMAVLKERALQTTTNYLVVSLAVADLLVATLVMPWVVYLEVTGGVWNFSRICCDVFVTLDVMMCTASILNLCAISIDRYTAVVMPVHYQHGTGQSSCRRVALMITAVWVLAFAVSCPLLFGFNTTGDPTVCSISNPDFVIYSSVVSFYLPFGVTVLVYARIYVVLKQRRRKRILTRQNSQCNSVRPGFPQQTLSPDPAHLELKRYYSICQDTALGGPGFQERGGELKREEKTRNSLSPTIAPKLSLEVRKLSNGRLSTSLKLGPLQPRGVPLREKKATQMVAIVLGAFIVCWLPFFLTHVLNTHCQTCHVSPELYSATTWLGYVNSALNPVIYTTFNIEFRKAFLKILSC
#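 Cells at 1500/well, incubated overnight, then treated with pinned compounds (dopamine as control) for 90 min at 37 degrees C. DiscoveRx reagent added for 30 - 60 minutes at room temperature; luminescence read.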
# SW480 rereplic = A quantitative high throughput screen for small molecules that induce DNA re-replication in SW480 colon adenocarcinoma cells. SW480 DNA re-replication, Hoechst DNA content imaging, 48 h. Potency, µM (series often up to 46.1 µM), without a hit: top-dose re-replication activation, usual class: activators. 340,000 compounds, 1.8% hits; also: potency is read from the fitted curve at half-maximal effect; % of control where 0% means no effect; nearly all actives have a fitted effect of over 55% in size
#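 Image-based DNA-content assay: after two days of treatment, nuclei were labelled with the DNA dye Hoechst and imaged, and hits were compounds raising the count of nuclei showing high fluorescence intensity.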
# KB-V1 cytotox = qHTS assay for MDR1-selective chemotherapeutics: Primary screen using the drug-selected MDR subline cells KB-V1 | KB-V1 MDR cells viability, CellTiter-Glo, 72 h | Potency, µM (doses to about 46.1 µM), usual class: cytotoxic | 400,000 compounds, 3.4% hits; also: potency is read from the fitted curve at half-maximal effect; % is scaled to controls: 0 for no effect and ±100 for the full control effect; nearly all actives have a fitted effect of over 60% in size
#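 In this primary screen, KB-V1 cells overexpressing P-gp are incubated with library compounds (lowest to highest concentration) for 72 h at 37 degrees C before a luminescent ATP viability read.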
# MCF10A rereplic = A quantitative high throughput screen for small molecules that induce DNA re-replication in MCF 10a normal breast cells. MCF 10A DNA re-replication, Hoechst nuclear intensity, 48 h. Potency, µM (top dose mostly 46.1 µM), inactives show at the highest dose activity, positive = re-replication, most hits filed as activators. 350,000 compounds, 2.9% hits. AID 624296, 2012; also: potency is read from the fitted curve at half-maximal effect; % of control where 0% means no effect; nearly all actives have a fitted effect of over 50% in size
# D3 antag = qHTS of D3 Dopamine Receptor Antagonist: qHTS | D(3) dopamine receptor (Homo sapiens), P35462 | AID 652054, 2013 | max response, negative = inhibition, % | D3R cells, DiscoveRx beta-arrestin luminescence, antagonist mode; active compounds read low | 360,000 compounds, 2.5% hits; in the data active = max response below about -50%; inconclusive = no clear call, values can overlap the other calls; also: % is scaled to controls: 0 for no effect and ±100 for the full control effect
#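 Cells plated overnight at 1500 cells/well, then exposed to library compounds with dopamine controls for 90 minutes at 37 degrees C. DiscoveRx reagent added for 30–60 minutes at room temperature; luminescence read, quantitative HTS format.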
# KB-3-1 cytotox = qHTS assay for MDR1-selective chemotherapeutics: Primary screen using the parental adenocarcinoma cell KB-3-1. Potency, µM (highest dose often 46.1 µM), usual class: cytotoxic. 400,000 compounds, 1.4% hits. KB-3-1 viability, CellTiter-Glo ATP luminescence, 72 h; also: potency is read from the fitted curve at half-maximal effect; % is scaled to controls: 0 for no effect and ±100 for the full control effect; nearly all actives have a fitted effect of over 60% in size
#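 72 h, 37 °C compound treatment of KB-3-1 parental cells; CellTiter-Glo added, 10 min, luminescence read. Data corrected against DMSO-only plates and normalized before curve fitting.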
# Active calls of the source: *; i = inactive; ? = inconclusive; · = no result given; [ ] = dose if it differs, or a comment. Compounds with a hit are over-represented: about 8.9% of the library has one in this group of screens. Unless noted, calls follow the shape of the dose curve; as a rule, active = well fitted curve in the direction sought with a large enough effect; inconclusive = small, poorly fitted or top-dose-only effect, or another doubt; inactive = no such curve, though single readings can be large; an effect the other way counts as inactive or inconclusive.
SMILES,DRD3 agonist,SW480 rereplic,KB-V1 cytotox,MCF10A rereplic,D3 antag,KB-3-1 cytotox
COc1cccc(/C(O)=C2\C(=O)C(=O)N(c3ccccn3)C2c2ccccc2OC)c1 (configuration not stated),-1,2%,i,21%,-51*,i
C#CCOCCOCCOCCNc1nc(N2CCN(C(=O)[C@H]([C@@H](C)CC)n3cc(CCCN=C(N)N)nn3)CC2)nc(N2CCN(C(=O)[C@H](CCCCN)n3cc(CCC(=O)O)nn3)CC2)n1,48*,-7%,i,38%,17,i
O=C(NC1CCCC1)c1ccc2c(=O)n(Cc3ccccc3)c(SCc3ccc([N+](=O)[O-])cc3)nc2c1,-13,·,·,·,·,·
CCCCc1nn2c(=O)cc(COC(=O)c3ccccc3NC(=O)c3cccs3)nc2s1,-11,·,i,·,·,i
Cc1cc(C)cc(NC(=S)Nc2ccc(Cl)c(Cl)c2)c1,-2,?,?,?,?,i
Cc1nc2sc(C(c3ccccc3)N3CCOCC3)c(O)n2n1 (configuration not stated),-7,16µM*,i,4.6µM*,10,i
O=C(Nc1ccc(Cl)cc1)/C(=C/c1cccc(O)c1)c1nc2ccccc2s1,-2,21µM*,?,4.1µM*,?,2.9µM*
CCOc1ccc(NC(=O)C[n+]2ccc(N(C)C)cc2)cc1,1,-1%,i,-8%,6,10µM*
O=C(CNCC1CCCO1)N1CCCCCC1 (configuration not stated),2,12%,i,1%,5,i
CCNC(=O)C1=C(O)c2sccc2N(C)S1(=O)=O,-5,3%,i,0%,7,i
COc1ccc(NC(=S)Nc2nc(CC(=O)Nc3ccccc3OC)cs2)cc1,-9,?,8.2µM*,21µM*,-15,?
COc1ccc(CCNC(=O)c2ccc3nc(N4CCCCC4)sc3c2)cc1OC,-8,-5%,18µM*,18%,0,i
O=C(c1csc2c1CCCC2)N1CCN(c2ccc(F)cc2)CC1,2,11%,i,?,14,i
CC(CNC(=O)Cn1ccc2cc(S(=O)(=O)N3CCCCCC3)ccc21)c1ccccc1 (configuration not stated),-24,·,i,·,·,?
COc1ccc(OC)c(-c2cc(C(=O)Nc3c(C)nn(Cc4ccc(C)cc4)c3C)no2)c1,35*,·,i,·,·,i
O=C(CCCOc1ccccc1)N1CCN(c2ccccc2)CC1,-20,-3%,i,-1%,-53*,i
O=C(NCc1ccccn1)c1cc(-c2ccc(-c3ccccc3)cc2)nc2ccccc12,11,-132%,i,?,70,i
COc1ccc(-n2cc(C(=O)OCc3ccc(Cl)cc3)c3ccccc3c2=O)cc1,-16,·,i,·,·,i
COC(=O)Cn1ncc2c3ccccc3n(Cc3ccccc3)c2c1=O,0,0%,23µM*,8%,-7,i
COC(=O)c1sc(-c2ccc(C(C)(C)C)cc2)cc1NC(=O)c1ccccc1C(=O)O,-2,2%,i,?,-5,i
O=C(CCc1cn(Cc2ccccc2F)c2ccccc12)NCc1ccc(Cl)cc1,-12,·,·,·,·,·
COC(=O)C1=CN(c2ccc(OC)cc2OC)C(N)=C(C#N)C1c1cccc([N+](=O)[O-])c1 (configuration not stated),-13,·,2.3µM*,·,1,2.1µM*
c1ccc(-c2cn(-c3ccccc3)c3[n+]2CCS3)cc1,-20,6%,?,3%,-10,?
COc1ccc(-c2nc(C#N)c(N3CCCCC3)o2)cc1,-15,7%,i,9%,-4,i
COc1ccc(-c2cc(OC(=O)c3cccc(Cl)c3)c3c(C)oc(C)c3c(=O)c2)cc1,2,·,i,·,·,i
SMILES,DRD3 agonist,SW480 rereplic,KB-V1 cytotox,MCF10A rereplic,D3 antag,KB-3-1 cytotox
O=C(N/N=C/c1ccccc1Cl)c1n[nH]c2c1CCCC2,3,-3%,i,-2%,-7,?
Cc1ccc2nc(/C(C#N)=C\c3ccc(N4CCCCC4)c([N+](=O)[O-])c3)[nH]c2c1,-36,5%,i,2%,-70*,i
OCC1OC(n2cnc3c(NO)ncnc32)C(O)C1O (configuration not stated),·,·,i,·,·,?
O=c1oc(-c2ccccc2)cc(Cl)c1Cl,0,9.2µM*,?,2.9µM*,-15,?
Fc1ccccc1C(c1nnnn1C1CCCC1)N1CCN(Cc2ccccc2)CC1 (configuration not stated),-17,-1%,i,-5%,-18,i
O=C(Nc1ccccc1)/C(=C\c1ccc2c(c1)OCO2)NC(=O)c1ccco1,-2,?,i,9.2µM*,-2,i
COc1ccccc1N1CCN(CC(=O)c2c(C)[nH]c3ccccc23)CC1,-21,0%,i,?,?,?
CCCCn1c(N)c(N(CCOC)C(=O)Cn2c(=O)oc3ccccc32)c(=O)[nH]c1=O,95*,-133%,i,0%,-5,i
C=CC[C@H](CC(=O)N(CCO)Cc1ccccc1)C(=O)N[C@H](C)COC(=O)[C@@H](CC=C)Cc1ccc(F)cc1,7,10%,i,21%,24,i
CC(C)(CNC(=O)c1cc(-c2ccc(Cl)s2)nc2ccccc12)N1CCOCC1,8,23µM*,i,?,2,i
COc1ccccc1C(=O)N1CCN(c2cccc(C(F)(F)F)c2)CC1,-5,23µM*,2.9µM*,11µM*,22,5.2µM*
CCOC(=O)c1ccccc1NC(=O)CN1C(=O)CC(c2ccco2)Sc2ccccc21 (configuration not stated),-15,·,?,·,·,i
Cc1cc(C)c(NS(=O)(=O)c2cccc3cccnc23)c(C)c1,-8,0%,i,0%,-3,i
Nc1ccccc1-c1ccc([N+](=O)[O-])cc1,0,?,i,23µM*,2,?
OC(COCc1cccs1)CN1CCN(c2cccc(C(F)(F)F)c2)CC1 (configuration not stated),-5,-4%,23µM*,19%,-55*,i
Cc1cccc(NC(=S)N(CCCN2CCOCC2)Cc2cn(C)c3ccccc23)c1,-23,?,i,?,0,?
C/C(=N\NC(=O)c1cc(Br)ccc1O)c1ccccn1,4,?,i,?,4,i
